In PubChem BioAssay (EPA / NIEHS):
Records with an inconclusive call do not appear. Activity calls are given as the source filed them. How the source made its calls, unless noted: active means hit-call score of the fitted dose curve at least 0.9, where 1 is the maximum; inactive means score below 0.9.

Legend:
[1] = CCTE_Shafer_MEA_acute_per_burst_spike_number_mean: CCTE's Neural Acute Assay for Average Number of Spikes Per Burst, Shafer Lab (AID 2284015);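 further: hits are decreases in mean spikes per burst versus baseline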
How it was run: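 Read-out: percent change in mean spikes per burst, each well's post-exposure 40-min recording versus its own 40-min baseline. Rat cortical cultures, DIV 13 or 15, compounds 0.03-40 uM; DMSO is negative control, loss-of-signal fitting.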

[2] = CCTE_Shafer_MEA_acute_burst_percentage_mean: CCTE's Neural Acute Assay for Percentage of Spikes in a Burst, Shafer Lab (AID 2284017);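 further: curve fitted for loss of signal so potency reflects decreased burst percentage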
How it was run: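 Rat cortical cultures, DIV 13/15, 37 C. Spikes detected at 8x rms noise (300-5000 Hz band-pass). Burst spikes/total spikes averaged across electrodes per well; % change post- vs pre-treatment (40 min each), loss-of-signal fit vs DMSO.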

[3] = CCTE_Shafer_MEA_acute_burst_percentage_std: CCTE's Neural Acute Assay for Standard Deviation of Burst Percentage, Shafer Lab (AID 2284018);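 further: fitted in the negative direction so actives lower burst percentage SD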
How it was run: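 Rat primary cortical neurons on 48-well MEAs, DIV 13 or 15, 37 C. 40-min baseline then 40-min recording with compound (0.03-40 uM); well-level SD of per-electrode burst spike percentage, expressed as percent change from baseline.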

[4] = CCTE_Shafer_MEA_acute_per_network_burst_spike_number_mean: CCTE's Neural Acute Assay for Average Number of Spikes in a Network Burst, Shafer Lab (AID 2284019)
How it was run: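 Rat cortical cultures, DIV 13/15; spike threshold 8x rms noise, 300-5000 Hz band-pass, 12.5 kHz sampling; wells need >/= 10 active electrodes. Compound 0.03-40 uM, 40 min, 37 C; % change vs own baseline, DMSO negative control.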

[5] = CCTE_Shafer_MEA_acute_per_network_burst_spike_number_std: CCTE's Neural Acute Assay for Standard Deviation of Number of Spikes in a Network Burst, Shafer Lab (AID 2284020);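 further: fitted for decrease in spike-number SD versus DMSO so actives lower it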
How it was run: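 Rat cortical cultures, DIV 13/15, 37 C; 20-min stabilisation, 40-min baseline, compound 0.03-40 uM, 40-min re-record. Spikes detected at 8x rms noise (300-5000 Hz band-pass). Readout: % change from baseline in per-burst spike-number SD.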

[6] = CCTE_Shafer_MEA_acute_per_network_burst_electrodes_number_mean: CCTE's Neural Acute Assay for Mean Number of Electrodes in a Network Burst, Shafer Lab (AID 2284021);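 further: curves fitted for decreases only so hits reduce electrodes per burst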
How it was run: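 Primary rat cortical networks, mwMEA, 37 C. 20 min stabilization, 40 min baseline, compound 0.03-40 uM, 40 min re-record. Wells need >=10 active electrodes; percent change per well, negative fitting direction.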

[7] = CCTE_Shafer_MEA_acute_network_burst_percentage: CCTE's Neural Acute Assay for Percentage of Network Bursts, Shafer Lab (AID 2284022);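 further: curves fitted for loss so actives lower network burst percentage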
How it was run: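 Readout is the fraction of spikes falling in network bursts, expressed as per-well percent change from a 40-min pre-exposure baseline. Primary rat cortical neurons on MEA were exposed to 0.03-40 uM compound on DIV 13 or 15 and recorded for 40 min at 37 C.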

[8] = CCTE_Shafer_MEA_acute_cross_correlation_HWHM: CCTE's Neural Acute Assay for Cross Correlation at Half Width at Half Maximum, Shafer Lab (AID 2284026);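 further: percent change per well from pre-dose baseline in spike cross-correlogram half width; hits are a decrease in cross-correlogram half width relative to DMSO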
How it was run: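 Rat cortical neuron cultures on microelectrode arrays were equilibrated 20 min at 37 C, recorded 40 min at baseline, then 40 min after compound addition (0.03-40 uM, ≥3 wells). Spikes were detected at 8x rms noise after 300-5000 Hz band-pass filtering.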

[9] = CCTE_Shafer_MEA_acute_synchrony_index: CCTE's Neural Acute Assay for Synchrony, Shafer Lab (AID 2284027);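 further: network synchrony index of spontaneous spiking in primary rat cortical neurons on MEAs; fitted for loss of signal so actives lower synchrony relative to DMSO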
How it was run: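 Acute exposure of rat primary cortical neurons (DIV 13 or 15) at 0.03-40 uM. Synchrony index, 40 min before vs after, as % change relative to DMSO control.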

[10] = CCTE_Shafer_MEA_dev_firing_rate_mean: CCTE's Neural Network Formation Assay for Mean Firing Rate, Shafer Lab (AID 2284031);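 further: curve fitted for loss of firing so AC50 reflects decreased mean firing rate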
How it was run: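 Extracellular spike frequency, AUC over DIV 5–12 recordings, in rat cortical neuron MEA cultures dosed from plating; loss direction vs DMSO.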

[11] = CCTE_Shafer_MEA_dev_per_burst_spike_percent: CCTE's Neural Network Formation Assay for Percent of Spikes in a Burst, Shafer Lab (AID 2284032);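 further: fitted as a decrease in burst spike percentage below DMSO baseline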
How it was run: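 Value is trapezoidal AUC over recordings on days 5, 7, 9 and 12 of the well-mean fraction of spikes falling in single-electrode bursts; rat cortical cultures exposed continuously from plating, treatment renewed DIV 5 and 9, fitted downward against DMSO.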

[12] = CCTE_Shafer_MEA_dev_active_electrodes_number: CCTE's Neural Network Formation Assay for Number of Active Electrodes, Shafer Lab (AID 2284040; active means hit-call score of the fitted dose curve at least 0.9, where 1 is the maximum;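 further: potency for loss of active electrodes versus DMSO so lower counts are hits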)
How it was run: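 Developing rat cortical networks on MEAs, exposed DIV 0–12. Value is the AUC of active-electrode counts (≥5 spikes/min) from days 5, 7, 9, 12, relative to DMSO.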

[13] = CCTE_Shafer_MEA_dev_burst_rate: CCTE's Neural Network Formation Assay for Burst Rate, Shafer Lab (AID 2284042);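 further: potency for loss of burst rate below DMSO control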
How it was run: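 Cells plated, treated day 0; recorded DIV 5, 7, 9, 12; fed and re-treated DIV 5, 9. Endpoint: bursts per recording time, active-electrode well mean, trapezoidal AUC, fitted in decreasing direction against DMSO baseline.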

[14] = CCTE_Shafer_MEA_dev_bursting_electrodes_number: CCTE's Neural Network Formation Assay for Number of Bursting Electrodes, Shafer Lab (AID 2284043; active means hit-call score of the fitted dose curve at least 0.9, where 1 is the maximum;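 further: potency is for loss of bursting electrodes relative to DMSO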)
How it was run: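 Rat cortical primary neurons, 48-well MEA, 16 electrodes/well; dosing DIV 0–12, re-dosed with full media change DIV 5, 9. Recordings DIV 5/7/9/12, AxIS adaptive spike detector; bursting electrode = ≥1 burst/2 min. AUC across days; loss of signal vs DMSO.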

[15] = CCTE_Shafer_MEA_dev_per_burst_interspike_interval: CCTE's Neural Network Formation Assay for Burst Interspike Interval, Shafer Lab (AID 2284044);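 further: potency for a decrease of within-burst interspike interval below DMSO level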
How it was run: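 Neurons from rat cortex plated onto PEI-coated MEA wells with laminin […] at 1.5 x 10^5 cells/well, then treated from day 0. Media and compound fully replaced on DIV 5 and 9. Extracellular spontaneous firing recorded four times; interspike interval per burst summarised as AUC.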

[16] = CCTE_Shafer_MEA_dev_burst_duration_mean: CCTE's Neural Network Formation Assay for Mean Burst Duration, Shafer Lab (AID 2284045);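 further: curve fitted for loss meaning shorter burst duration than DMSO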
How it was run: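 Rat cortical cultures, 1.5 x 10^5 cells/well with laminin drop; continuous dosing days 0–12, media plus treatment refreshed DIV 5, 9. AxIS adaptive spike detection; mean single-electrode burst duration, AUC over four recordings, negative direction vs DMSO.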

[17] = CCTE_Shafer_MEA_dev_interburst_interval_mean: CCTE's Neural Network Formation Assay for Mean Interburst Interval, Shafer Lab (AID 2284046);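 further: well-mean interburst interval of bursting electrodes as AUC over four recording days; curve fitted for decrease in interburst interval relative to DMSO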
How it was run: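 Developing rat cortical networks on 48-well MEAs receive compound from the day of plating. Burst intervals from each active electrode are averaged per well, and AUC over the recording days is fitted in the negative direction against DMSO.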

[18] = CCTE_Shafer_MEA_dev_inter_network_spike_interval_mean: CCTE's Neural Network Formation Assay for Mean Inter-network Spike Interval, Shafer Lab (AID 2284047);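 further: potency for a decrease in mean inter-network spike interval below DMSO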
How it was run: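 Rat cortical cultures, 1.5 x 10^5 cells/well on 48-well MEA plates; continuous exposure days 0–12, medium and compound refreshed DIV 5, 9. Mean time between consecutive network-spike peaks; AUC across DIV 5/7/9/12; DMSO baseline, negative fitting direction.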

Measured: AC50

CNCCC(Oc1ccc(C(F)(F)F)cc1)c1ccccc1 (stereo not drawn)
inactive: [1] | [4] | [5] | [6] | [7]
active: [2] 7.59 µM | [3] 5.91 µM | [8] 7.68 µM | [9] 6.04 µM | [10] 1.87 µM | [11] 4.19 µM | [12] 2.55 µM | [13] 2.77 µM | [14] 1.79 µM | [15] 3.14 µM | [16] 2.81 µM | [17] 4.18 µM | [18] 1.4 µM
